# Measured values as given in PubChem BioAssay AID504467 (National Center for Advancing Translational Sciences (NCATS), 2011).
# Out of some 330,000 compounds screened, about 7,700 (2.3%) were called active. Inconclusive results (about 26%) are left out. Calls come from the whole dose curve; as a rule, active = well fitted inhibition curve with a large enough effect; inconclusive = small, poorly fitted or top-dose-only effect, or effect the other way; inactive = flat fitted curve, though single readings scatter. Only a selection was taken, and actives are over-represented in it overall.
# Assay: qHTS screen for small molecules that inhibit ELG1-dependent DNA repair in human embryonic kidney (HEK293T) cells expressing luciferase-tagged ELG1; note: nearly all actives have a fitted effect of over 55% in size
# Settings: HEK293T ELG1-luciferase reporter, luminescence, 16 h, DNA damage induced by 5-fluorouridine; series mostly up to 46.1 µM; activity change, negative = inhibition: at the top concentration
# In short: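 Step one: seed 2,000 cells per well. Step two: pin-transfer compound or DMSO alongside 5-fluorouridine. Step three: incubate 16 hr, 37 °C, 5% CO2. Step four: add ONE-Glo, wait 30 min, read luminescence.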
# % is set by controls: 0 for no effect and ±100 for the full control effect; potency is the fitted concentration of half-maximal effect.
SMILES,"activity change, negative = inhibition",Potency
CCCS(=O)(=O)N1CCCC(C(=O)N2CCN(c3ccccc3)CC2)C1 (centres undefined),1.94% (inactive),
CN(c1ccccc1)S(=O)(=O)c1ccc(Cl)c(C(=O)NCCc2c[nH]c3ccccc23)c1,,18.4 µM (active)
O=C(c1cc2ccccc2o1)N1CCN(S(=O)(=O)c2ccc(Cl)s2)CC1,,16.4 µM (active)
CCN1CCN(C2CCCCC2NS(=O)(=O)c2ccc(Cl)cc2)CC1 (centres undefined),10.8% (inactive),
Cc1nc2ccccc2c(=O)n1-c1ccc(F)c(NC(=O)c2cccs2)c1,-29.9% (inactive),
Cc1ccc(OCC(O)CN2CCN(CC(O)COc3ccc(C)cc3Cl)CC2)c(Cl)c1 (centres undefined),-1.07% (inactive),
Cc1ccccc1NC(=S)NC(=O)Cc1ccc(Cl)cc1,1.58% (inactive),
CN(c1ccccc1)S(=O)(=O)c1ccc(Cl)c(C(=O)OCC(=O)NCc2ccco2)c1,10.8% (inactive),
NC(=O)c1nsc(C(=O)N(CCCN2CCOCC2)C(C(=O)NC2CCCCC2)c2ccc(Cl)cc2)c1N (centres undefined),5.9% (inactive),
CCOC(=O)c1c(-c2ccc(C)cc2)csc1/N=C(\C)C1=C(O)c2ccccc2C1=O,,7.3 µM (active)
CC(=O)N1CCSc2ccc(S(=O)(=O)N3CCC(C)CC3)cc21,2.5% (inactive),
COc1cccc(C(=O)Nc2nnc(S(=O)(=O)N3CCCCC3)s2)c1,-4.91% (inactive),
CCc1nnc(NC(=O)CSc2nc3c(c(=O)n2-c2ccccc2OC)SCC3)s1,,20.6 µM (active)
CN1CCN(Cc2nc3c(c(=O)n(C)c(=O)n3C)n2Cc2cccc3ccccc23)CC1,-2.34% (inactive),
Cc1ccc(OCC(=O)Nc2ccc(N3CCN(C(=O)c4ccco4)CC3)cc2)c(C)c1,,10.3 µM (active)
COc1ccc(NC(=O)C2=NNC(=O)CC2)cc1S(=O)(=O)N1CCCCC1,0.964% (inactive),
Cc1ccc(-c2ccc(=O)n(Cc3ccc(F)cc3Cl)n2)cc1,-0.564% (inactive),
O=C(NNS(=O)(=O)c1c(F)cc(F)c(Cl)c1F)C12CC3CC(CC(C3)C1)C2,-2.47% (inactive),
COc1ccccc1CC(=O)NCCc1c[nH]c2ccccc12,-6% (inactive),
O=C(NCC1(N2CCCCC2)CCCCC1)c1ccc(NS(=O)(=O)c2ccc(F)cc2)cc1,-5.29% (inactive),
COC(=O)[C@]1(C)N[C@H](CN(C)C(=O)c2ccc(C(C)(C)C)cc2)[C@@H]2C(=O)N(C)C(=O)[C@@H]21,9.59% (inactive),
Fc1ccccc1/C=C1\CCCC2=C1Nc1ncnn1C2c1ccccc1F (centres undefined),,18.4 µM (active)
CCC(C)(C)n1nnnc1C(c1cccs1)N1CCN(Cc2ccccc2)CC1 (centres undefined),-3.91% (inactive),
Cc1cccc(C(=O)N[C@H](C(=O)NCc2cccs2)C(C)C)c1,-3.69% (inactive),
O=C1c2ccccc2[C@@H]2C[C@@H](O)[C@H](Nc3ccccc3Cl)CCN12,-12.1% (inactive),

SMILES,"activity change, negative = inhibition",Potency
COCCN(Cc1ccccc1)C(=O)Cc1ccc(S(=O)(=O)N2CCOCC2)s1,14.1% (inactive),
COc1cccc(C(=O)NCCS(=O)(=O)NCC2CCCO2)c1 (centres undefined),13.3% (inactive),
C=CCn1c(SCn2nnc3ccccc3c2=O)nnc1-c1ccc(Cl)cc1,21.7% (inactive),
COc1cc(-c2nc(S(=O)(=O)c3ccc(Cl)cc3)c(N(C)C)o2)cc(OC)c1OC,,8.2 µM (active)
COc1ccccc1N1CCN(S(=O)(=O)CCNC(=O)c2ccc(OC(C)C)cc2)CC1,,13 µM (active)
C=CCN1CN(S(=O)(=O)c2ccc(OC)cc2)c2nc3ccccc3nc21,4.11% (inactive),
CCN(CC)S(=O)(=O)c1cc(C(=O)Nc2cc(S(=O)(=O)N3CCOCC3)ccc2N2CCCC2)ccc1F,-9.98% (inactive),
Oc1ccc2ccccc2c1C=Nc1ccccc1,4.96% (inactive),
CC(C)n1cnc2c(NCc3ccccc3)cc(OCC3CCN(C)CC3)cc21,-16.7% (inactive),
CCc1nc(SCC(=O)Nc2ccccc2OC)n[nH]1,0.976% (inactive),
COc1ccc(C(=O)c2c3ccc([N+](=O)[O-])cc3[n+]([O-])n2CCCN)cc1,-19.9% (inactive),
COC(=O)C1=C(C)NC2=C(C(=O)c3ccccc32)C1c1ccc(-c2ccc(C(=O)O)cc2)o1 (centres undefined),,20.6 µM (active)
O=C(N/N=C/C=C/c1ccccc1)C1CC1(c1ccccc1)c1ccccc1 (centres undefined),3.5% (inactive),
N#CC1=C(N)Oc2c(ccc3cccnc23)C1c1ccncc1 (centres undefined),,9.2 µM (active)
COCCN(CC(=O)Nc1ccccc1C)S(=O)(=O)c1ccc(S(=O)(=O)N2CCCC2)cc1,-26.1% (inactive),
CCC(C)NC(=O)c1ccc(NC(=O)CC2SC(N3CCCCC3)=NC2=O)cc1 (centres undefined),12.6% (inactive),
CC1=C(C(N)=O)C(c2ccc(Br)cc2)n2ncnc2N1 (centres undefined),0% (inactive),
C#CCOCCOCCOCCNc1nc(N2CCN(C(=O)[C@H](CCCN=C(N)N)n3cc(C(N)[C@@H](C)CC)nn3)CC2)nc(N2CCN(C(=O)[C@H](CO)n3cc([C@@H](N)C(C)C)nn3)CC2)n1 (some centres undefined),1.11% (inactive),
COc1ccc2[nH]c3c(c2c1)CCN1C(=O)C(CC(=O)NCCCN(C)C)C[C@H](C(=O)N2CCOCC2)[C@@]31CCC1CCCC1 (some centres undefined),10.8% (inactive),
CCOc1ccc(NC(=O)CN(C)C(=O)COc2cccc(CC)c2)cc1OCC,12.8% (inactive),
CCCc1ccc(-c2c(C)sc(NC(=O)c3ccnn3C)c2C#N)cc1,,18.4 µM (active)
Cc1cc(C)c(C)c(S(=O)(=O)N2CCN(C(=O)c3ccc4c(=O)n5c(nc4c3)CCC5)CC2)c1C,-26.1% (inactive),
COc1ccc(N2CCN(C(=O)c3ccccc3NC(=O)C3=C(C)OCCS3)CC2)cc1,5.9% (inactive),
CC1CCC(NC(=O)CN(C)S(=O)(=O)c2ccc3c(c2)c(=O)n(C)c(=O)n3C)CC1 (centres undefined),2.58% (inactive),
